Bioassay records (PubChem)
Many of the other results were omitted from the sample, so hits are more common in it than they were.
Cruzain Triton – inhibitors of Trypanosoma cruzi cruzain with detergent; AID 1478; Potency, µM, actives largely listed as inhibitors; 200,000 tested, 0.43% active; purified cruzain, Z-FR-AMC fluorescence, 0.01% Triton; P25779; also: nearly all actives have a fitted effect of over 40% in size
Target sequence (P25779 123-467 limits assumed): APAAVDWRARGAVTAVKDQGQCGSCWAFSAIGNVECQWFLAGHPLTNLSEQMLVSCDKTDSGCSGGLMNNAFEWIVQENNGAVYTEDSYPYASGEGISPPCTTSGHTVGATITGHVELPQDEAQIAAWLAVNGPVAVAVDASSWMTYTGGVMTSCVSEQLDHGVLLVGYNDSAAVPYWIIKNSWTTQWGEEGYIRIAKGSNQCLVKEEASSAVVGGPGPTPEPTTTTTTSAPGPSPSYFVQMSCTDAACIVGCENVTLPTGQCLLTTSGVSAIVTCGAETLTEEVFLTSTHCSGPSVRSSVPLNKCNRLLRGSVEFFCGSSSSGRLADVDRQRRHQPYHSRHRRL
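Read-out: AMC fluorescence (360 nm excitation, 450 nm emission), four reads over 2 min, first-to-third difference used. Conditions: cruzain 1.5 nM, Z-FR-AMC 2 uM, pH 5.5 acetate, 5 mM DTT, 0.01% Triton X-100.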
Cruzain inh noDet – blocks cruzain activity in detergent-free assay | P25779 | purified cruzain, Z-FR-AMC fluorescence, no detergent | Potency, µM, most hits filed as inhibitors | 200,000 tested, 2.3% active; also: nearly all actives have a fitted effect of over 40% in size
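Detergent-free condition (0.00005% Triton X-100) in acetate buffer pH 5.5 with DTT. 1.5 nM enzyme and compound were pre-mixed 15 min, then 2 uM Z-FR-AMC substrate added; reaction progress from fluorescence change between first and third reads (60 s).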
FBPA Giardia inh – inhibitors of Giardia lamblia fructose-1,6-bisphosphate aldolase; purified Giardia FBPA; Potency, µM (doses to about 59.6 µM), usual class: inhibitors; 290,000 tested, 0.71% active; AID 2451; also: nearly all actives have a fitted effect of over 55% in size
Target sequence (A8B2U2 whole entry, looked up): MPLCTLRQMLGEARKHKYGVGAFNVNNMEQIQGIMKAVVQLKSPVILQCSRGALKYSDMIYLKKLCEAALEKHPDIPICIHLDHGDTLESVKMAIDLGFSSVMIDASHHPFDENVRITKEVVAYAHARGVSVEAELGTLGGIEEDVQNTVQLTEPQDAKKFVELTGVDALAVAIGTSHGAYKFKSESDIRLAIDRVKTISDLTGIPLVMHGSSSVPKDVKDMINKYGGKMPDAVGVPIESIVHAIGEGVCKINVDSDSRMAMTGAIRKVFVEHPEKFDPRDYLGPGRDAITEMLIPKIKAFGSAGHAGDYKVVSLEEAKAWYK
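40 nM FBPA preincubated 10 min at RT with compound (up to 57.5 uM final), then substrate plus GAPDH/TPI/NAD/arsenate coupling and diaphorase/resazurin added. Fluorescence read after 20 min at RT, 525/598 nm.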
Numbers stand for hits; – = inactive; ? = inconclusive; · = not tested or not shown; [ ] = remark or other dose. Calls follow the shape of the dose curve; as a rule, active = well fitted curve in the direction sought with a large enough effect; inconclusive = small, poorly fitted or top-dose-only effect, or another doubt; inactive = no such curve, though single readings can be large; an effect the other way counts as inactive or inconclusive.

SMILES | Cruzain Triton | Cruzain inh noDet | FBPA Giardia inh
O=C(O)c1ccc(S(=O)(=O)N[C@H](Cc2ccc(O)cc2)C(=O)O)cc1 | · | · | –
Cc1cccc(C2=NN(c3ccc(Br)cc3)[C@@H](C(=O)N3CCOC3=O)[C@@H]2c2ccccc2)c1 | – | 18µM | –
COc1ccccc1-c1nc(C#N)c(N2CCN(C(c3ccccc3)c3ccccc3)CC2)o1 | 25µM | 7.9µM | –
Cc1ccc(/C=C/C(=O)NC2CCCCCCC2)o1 | 22.4µM | 20µM | –
CCN1CCN(c2oc(/C=C/c3ccc(OC)c(OC)c3)nc2C#N)CC1 | – | 20µM | ·
Cc1ccc(NCc2cccn2-c2nnc(N3CCC(C(=O)NCc4ccc(OC(C)C)cc4)CC3)s2)cc1 | – | – | ·
COc1cc(Cl)c(C)cc1NC(=O)CN1c2ccccc2S(=O)(=O)c2ccccc21 | – | 25µM | ·
CC(=O)c1ccc(-c2nc3ccccc3n2C)o1 | – | 16µM | –
CCC(C(=O)Nc1cc(OC)ccc1OC)n1c(C)c2cnn(-c3ccccc3)c(=O)c2c1C (stereo not drawn) | – | ? | ·
O=C(NCP(=O)(O)O)c1cccnc1 | – | – | ·
CCCOc1ccc(N)cc1N | – | – | 0.4µM
COC(=O)c1ccccc1NC(=O)Cn1c(=O)n(CCCC(=O)NCCc2ccc(OC)c(OC)c2)c(=O)c2ccccc21 | – | – | ·
N#Cc1nc(-c2ccco2)oc1N1CCN(C(c2ccccc2)c2ccccc2)CC1 | – | ? | –
CC(C)c1nn2c(=O)cc(COC(=O)c3ccc(NC(=O)C4CCCCC4)cc3)nc2s1 | – | – | ·
CCOc1ccc(C(=O)CSc2nnc(N)s2)cc1 | – | 25µM | –
O=C(CSc1nnnn1-c1ccc(Cl)cc1)NC(=O)Nc1ccc2c(c1)OCCO2 | – | 25µM | –
CC1(CC(=O)O)O[C@H]2CCCCC[C@H]2O1 (stereo partly drawn) (tested in a mixture with another compound) | – | – | ·
Cc1noc(C)c1-c1ccc2ncnc(NC(C)c3ccccc3)c2c1 (stereo not drawn) | · | · | –
Cc1cccc(Nc2nnc(SCC(=O)NC(=O)Nc3ccc4c(c3)OCCO4)s2)c1 | – | 16µM | –
CCCCCCCCCCCCCC[C@@H](O)[C@@H](O)[C@@H](N)CO | · | · | –
O=C(N/N=C/C(Br)=C/c1ccccc1)c1n[nH]c2c1CCC2 | – | 16µM | –
C[C@H]1C=CC(=O)C[C@H]1c1c(F)cccc1Cl | · | · | –
C=Cc1ccc(CSc2nc(-c3ccc(OC)cc3)nc3c2Cc2c(CO)cnc(C)c2O3)cc1 | – | – | ·
COc1ccc(NC(=O)c2cn(-c3ccccc3)nc2-c2ccc(C)cc2)cc1 | – | – | ·
O=C(NCCCc1nc2ccccc2n1Cc1cccc(Cl)c1)C1CCCCC1 | – | – | ·
SMILES | Cruzain Triton | Cruzain inh noDet | FBPA Giardia inh
CN(C)c1cc(-c2cccc(NS(C)(=O)=O)c2)ncn1 | 13µM | 16µM | –
O=C(Nc1ccc(Cl)cc1F)c1ccc(COc2c(F)c(F)c(F)c(F)c2F)o1 | 20µM | ? | –
Cn1nnc(NC(=O)c2ccco2)n1 | – | – | –
O=C(C#Cc1ccccc1)c1cccc([N+](=O)[O-])c1 | 12.6µM | – | –
O=C(Nc1ccc2oc(-c3ccncc3)nc2c1)c1c(F)c(F)c(F)c(F)c1F | – | 10µM | –
Cc1ccc(-c2nn(-c3ccccc3)cc2C(=O)OCC(=O)Nc2ncc(Cl)cc2Cl)cc1 | – | 31.6µM | –
O=C(NC1CCCCC1)c1cc(-c2ccco2)on1 | – | – | –
COc1ccc(-c2cn(-c3ccc(C)cc3)c(S(=O)(=O)CC(=O)Nc3ccc(F)cc3)n2)cc1 | – | 16µM | ·
CCN1C(=NCc2cc(OC)c(OC)c(OC)c2)N[C@@H](c2cccc(F)c2)C(C(=O)OC)=C1C | · | · | –
CCOC(=O)N/N=C1/C[C@@H](O)[C@@H](O)[C@@H]2[C@@H]3C(=O)N(C4CCCCC4)C(=O)[C@H]3CC[C@@H]12 | · | · | –[12.9 µM]
COC(=O)c1oc2ccc(Cl)cc2c1NC(C)=O | – | – | –
Cc1nc2cnc(N(C)C)nc2n(CCc2ccccc2)c1=O | – | – | –
Cc1csc(NC(=O)CSc2nsc(SCC(=O)Nc3nc(C)cs3)c2C#N)n1 | – | ? | –
Nc1nc(CCl)nc(Nc2ccc3ccccc3c2)n1 | · | · | –
O=C(N/N=C/c1ccccc1Cl)c1n[nH]c2c1CCCC2 | – | 25µM | –
Cc1cccc(C)c1NC(=O)Cn1nnc(-c2ccc(N3CCOCC3)cc2)n1 | – | 20µM | –
COc1ccc(-c2cc(-c3ccccc3)c(C#N)c(SCC(O)CS(=O)(=O)Cc3ccc(Cl)cc3)n2)cc1 (stereo not drawn) | – | ? | ·
COc1cc(C=O)c([N+](=O)[O-])cc1OC | – | – | 5µM
O=C(Nc1ccc2oc(-c3ccccc3)nc2c1)c1ccc2ccccc2c1 | – | – | ·
O=c1[nH]ncn1-c1ccccc1C(F)(F)F | – | – | –
COc1ccc(CCn2c(C)cc(C(=O)CSc3nnc(N)s3)c2C)cc1 | – | ? | –
O=C(OCc1ccco1)c1ccc2c(c1)N(Cc1ccc([N+](=O)[O-])cc1)C(=O)c1ccccc1S2 | – | – | ·
O=c1c(-c2cccs2)nc2cnc(N3CCNCC3)nc2n1CCc1ccccc1 | – | – | –
CN1c2ccccc2C(C)(C)C12C=Cc1cc(O)ccc1O2 (stereo not drawn) | – | – | –
CCNc1nc(SC)nc(N(C#N)CC(=O)OC)n1 | 14.1µM | 12.6µM | –
SMILES | Cruzain Triton | Cruzain inh noDet | FBPA Giardia inh
NC(=O)C1CCN(C(=S)c2ccc(-c3ccc(Br)cc3)o2)CC1 | · | · | 3.54µM
O=C1CC(c2ccc3c(c2)OCO3)c2cc(O)ccc2O1 (stereo not drawn) | – | – | –
NC(=O)c1ccccc1NC(=O)CN1c2ccccc2S(=O)(=O)c2ccccc21 | – | – | ·
CC(C)(C)C(=O)[C@@H]1[C@@H]2C(=O)N(C3CCCCC3)C(=O)[C@@H]2[C@H]2c3ccccc3C=CN12 | – | ? | ?
COC(=O)C1=C[C@@H](C(=O)OC)C2C3=C(C(=O)[C@@]2(C)NC(=O)c2ccccc2)[C@H](C)[C@@H]2C(=O)NC(=O)[C@@H]2[C@@H]3C1 (stereo partly drawn) | · | · | –
CCCCNC(=O)C(CC)Sc1nc2ccccc2c(=O)n1Cc1ccco1 (stereo not drawn) | – | – | ·
Cc1ccc(Cl)cc1NC(=O)Cn1c(SCC(=O)NCc2ccccc2)nc2ccccc21 | – | – | ·
CCn1c(-c2nonc2NC(=O)c2ccccc2)nc2ccccc21 | – | – | –
COc1ccc(C2C(C(=O)Nc3ccccc3)=C(C)Nc3c(C(=O)Nc4ccccc4)cnn32)cc1 (stereo not drawn) | – | – | ·
O=C(O)/C=C\C(=O)Nc1cccc2c1-c1ccccc1C2=O | – | – | ·
Cc1ccc(-n2nnnc2SCC(=O)NC(=O)Nc2ccc3c(c2)OCCO3)cc1 | – | – | –
COc1ccc(OC)c(NC2=C(c3ccccc3)C(=O)c3ccccc32)c1 | – | ? | ·
COc1ccc(-c2nn(-c3ccccc3)cc2C(=O)OCC(=O)c2ccc(C)c([N+](=O)[O-])c2)cc1 | – | 25.1µM | –
COc1ccc(-n2c(=O)c3c(c4cc(OC)ccc4n3C)n(CC(=O)N3CCCC3)c2=O)cc1 | – | – | ·
Brc1ccc(/C=C/C=N/Nc2nc3ccccc3s2)cc1 | – | 3.98µM | ·
O=C(Nc1cccs1)Nc1cc(C(F)(F)F)ccc1Cl | – | – | ·
CCOc1cc(C(=O)NCCc2csc(-c3ccc(C)cc3)n2)cc(OCC)c1OCC | – | – | ·
